Experimental data from ChEMBL document CHEMBL3988442, “University of Dundee, Small-Polar-MMV Screening Library” (2021).

What follows are compounds tested against AMP-activated protein kinase, AMPK (Homo sapiens) (UniProt P54646+O43741+P54619+Q9UGJ0+Q9Y478+Q13131+Q9UGI9) (assay: AMP-dependent Kinase enzyme assay. An in vitro enzyme assay that detects ADP turnover that is directly proportional to AMPK activity. This uses naive AMPK that is activated during the assay with MK-8722). Conditions: 30 µM.
Assay type: functional
Set-up: scale not given: direction of the effect not stated beside the values

| Compound | Percent Effect [%] |
| --- | --- |
| O=S(=O)(c1cn[nH]c1)N1CCCC(O)(CN2CCOCC2)CC1 (stereo not given) | 13.3 |
| CC(CCc1ncnn1Cc1cccc(Cl)c1)N1CCCC1 (stereo not given) | 7.16 |
| Cc1nn(C)c(C)c1-c1ccc(=O)n(C(C)C(=O)NCc2ccco2)n1 (stereo not given) | 17.2 |
| Cc1nncn1CCN1C(=O)CC2(CCCC2)CC1=O | 9.66 |
| O=C(CC1CCCC1)NCCS(=O)(=O)N1CCN(c2ncccn2)CC1 | -1.03 |
| CC(CNC(=O)c1c[nH]nn1)Oc1ccc(Cl)cc1 (stereo not given) | 3.24 |
| CC(NCc1cnc(N2CCN(C)CC2)nc1)c1ccc(F)cc1 (stereo not given) | -1.25 |
| COc1cc2c(cc1CNCc1ccnc(-n3cccn3)c1)OC(C)C2 (stereo not given) | -1.78 |
| CC(C)c1nnc2n1CCN(Cc1ccc3c(c1)OCO3)CC2 | 9.68 |
| Cc1cccc(Nc2noc3c2CN(C(=O)c2ccn(C)n2)CC3)c1C | 3.74 |
| O=C(c1cnnn1-c1ccccc1)N1CCCC(c2ccn[nH]2)C1 (stereo not given) | -5.43 |
| NC(=O)CC1CCN(c2cncc(OCc3ccccc3)n2)CC1 | 20.6 |
| CCC(C)(CC(=O)OC)NCc1noc(C)n1 (stereo not given) | 1.21 |
| Cc1csc(CCNC(=O)N2CCC(n3cccc3)CC2)n1 | -3.41 |
| N#Cc1cccnc1Nc1ccc(N2CCC(C(N)=O)CC2)cc1 | 19 |
| Cc1nc(CN(C)S(=O)(=O)c2ccccc2C(F)(F)F)no1 | 4.4 |
| Cn1cc(N2CCN(c3ccc(C#N)c(Cl)c3)CC2=O)cn1 | -3.11 |
| Cc1nc2sccn2c1CN(CCCN(C)C)Cc1ccccn1 | 3.1 |
| N#Cc1cccc(N2CCC(CO)(CCCc3ccccc3)CC2)n1 | 6.03 |
| O=S(=O)(NCC1(c2cccs2)CCCC1)c1cccnc1 | -4.96 |

| Compound | Percent Effect [%] |
| --- | --- |
| CN([C@@H]1CC[C@@H](N2CCCC2)[C@@H]1O)S(=O)(=O)c1ccccc1 | -6.19 |
| CN1CC=C(CCN(C)C(=O)CCc2ccccc2)CC1 | -0.771 |
| CC(C)(C)c1nc(CC(=O)Nc2cnccc2O)cs1 | -0.224 |
| CCN(Cc1cnc(C)cn1)C1CCN(c2ccccc2)C1=O (stereo not given) | -4.52 |
| CSCCC(NC(N)=O)C(=O)NCc1ccc(-n2cccn2)cc1 (stereo not given) | 0.578 |
| CCNC(=O)[C@@H]1C[C@H](N)CN1c1cc(CC)nc(N(C)C)n1 | -13.7 |
| Cc1nc(CNCC2CNc3ccnn3C2)cs1 (stereo not given) | -8.22 |
| Cc1nn(C)cc1C(=O)N1CCCn2nc(CN3CC[C@H](F)C3)cc2C1 | 2.32 |
| NC(=O)NC1CCN(Cc2ccc3c(c2)CCC3)CC1 | 2.24 |
| Cn1ccc(C(=O)N2CCCC2c2cc[nH]n2)n1 (stereo not given) | 4.63 |
| NC(=O)COc1ccc(CN2CC[C@@]3(O)CCCC[C@H]3C2)cc1Cl | 3.71 |
| COc1nccc(N2CC[C@H](N3CCOCC3)[C@H](CCCO)C2)c1C#N | -3.46 |
| COCCCNc1ncnc2c1CCN(C(=O)CC1C=CCC1)CC2 (stereo not given) | 11.8 |
| O=C1CCCCN1Cc1cccc(OC(F)F)c1 | 11.1 |
| c1cncc(CNCCc2cccs2)c1 | -7.73 |
| O=C1C(N2CC[C@@H](O)C2)CCCN1Cc1cccc(C(F)(F)F)c1 (stereo not given in full) | 5.51 |
| Cc1nc2c(c(NCC(=O)NC(C)C)n1)Cc1ccccc1OC2 | 5.96 |
| Cc1c(C(=O)NCC(C)(C)S(C)(=O)=O)cccc1-c1ccccn1 | 11.1 |
| O=C1NCCCCC1NC(=O)N1CCCc2ccccc21 (stereo not given) | -0.938 |
| Cc1cc(CN(C)c2nc(-c3ccco3)nc3c2CCN(C)CC3)on1 | 6.52 |
